From the supplement of paper PMC6555819

What was measured:
Assay in all cases: PBM binding z-score (relative to random genomic background probes); higher = stronger binding; sequences stand for … in GC…GCGATTGACAGCGTAGAATGAAGG
[1] = tested on: FXR:RXRa (NR concentration 270 nM, RXRa partner concentration 90 nM)
In short: (§1)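 Binding z-scores take random background probes as their reference. They come from custom Agilent 4×180K protein-binding microarrays incubated 1 h with ligand-free nuclear receptor dimers, with antibodies against each partner (one per run) detecting binding. Scanned fluorescence was regression-normalized.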

[2] = tested on: LXRa:RXRa (NR concentration 270 nM, RXRa partner concentration 90 nM)
In short: as §1

[3] = tested on: LXRa homodimer (NR concentration 270 nM)
In short: as §1

[4] = tested on: LXRb:RXRa (NR concentration 270 nM, RXRa partner concentration 90 nM)
In short: as §1

[5] = tested on: LXRb homodimer (NR concentration 270 nM)
In short: as §1

[6] = tested on: PPARa:RXRa (NR concentration 270 nM, RXRa partner concentration 90 nM)
In short: as §1

[7] = tested on: PPARg:RXRa (NR concentration 180 nM, RXRa partner concentration 90 nM)
In short: as §1

[8] = tested on: PPARg:RXRa 270nM:90nM, anti-RXR (NR concentration 270 nM, RXRa partner concentration 90 nM)
In short: as §1

[9] = tested on: PPARg:RXRa 30nM:10nM, anti-RXR (NR concentration 30 nM, RXRa partner concentration 10 nM)
In short: as §1

[10] = tested on: PPARg:RXRa 90nM:30nM, anti-RXR (NR concentration 90 nM, RXRa partner concentration 30 nM)
In short: as §1

Sequence	PBM binding z-score [1]	PBM binding z-score [2]	PBM binding z-score [3]	PBM binding z-score [4]	PBM binding z-score [5]	PBM binding z-score [6]	PBM binding z-score [7]	PBM binding z-score [8]	PBM binding z-score [9]	PBM binding z-score [10]
CCTATTAGTTGACCATAAGGGCTACCGAAGCTCG	0.118	0.0436	0.338	0.131	0.649	-0.0868	0.355	0.0189	0.219	0.0475
CGGACTAGGTCAGAACAGGACAGTGAAGGATGAT	1.12	0.71	-0.0673	0.176	-0.579	2.36	4.2	3.5	1.01	2.58
ATTCAAAGTTCAGGACGAGGTAACGTAAAGCACG	4.14	4.12	1.92	2.22	1.06	3.21	2.19	2.41	1.01	1.54
CCTACTGGGCCATTCAGTGGTCATTGATCATATG	-0.271	-0.187	-0.281	-0.498	-0.602	0.355	0.304	0.661	-0.571	0.191
CAGCCTAGGTCAAGGCCAGTATAGGAGGAACGTT	3.62	2.26	-0.0783	1.7	-0.501	3.45	2.15	2.23	0.352	1.18
ACTAGTTAGTCAGCTGAGGTCACACACAATTCGG	2.63	3.5	2.52	3.72	0.931	3.87	1.72	1.98	0.769	1.49
TCATATAGGTAAAGGCGAAAGTCGAACGATATGA	0.173	0.402	-0.495	0.229	-0.044	1.3	1.1	2.52	3.75	3.23
CCTGCTAGGTCATGGTCAACTAATCTACAGTATG	3.72	2.85	0.245	1.98	-0.184	3.72	2.81	3.17	0.82	1.92
TAGCCTAGGTCAGATCGAGCCAGTATACGCTATA	1.14	0.783	-0.473	0.421	-0.463	1.42	0.564	0.606	-0.102	0.29
CAAACTAGGTCACCGGAAGGTCAAAGTACGCATG	6.81	6.23	5.23	5.83	1.75	6.36	9.91	8.16	6.57	7.9
CGAACTAGGTCAGAACAGGACAGTGAAGGATGAT	1.69	0.689	-0.0376	0.189	-0.174	2.78	4.94	4.45	1.53	3.44
AATACAGGGTCATCGTAGGCTAGAGTACGCACAG	7.1	6.2	2.25	4.59	1.4	6	6.55	5.9	2.52	4.76
CAAACTAAGTCACAGAGGTCAAAGTCCGTGCGTA	5.08	5.61	5.8	5.22	2.02	5.18	3.74	4.78	2.63	4.18
AGAACGAGGGCAAGGAGTTGATAGCACGGGTGGC	0.193	0.0802	-0.479	-0.441	-0.879	1.2	1.25	1.06	-0.111	0.543
TATACAGGGTCAAAGGCCAGAGTTCGAATGTCGA	7.08	6.38	3.94	4.81	2.5	6.15	8.48	7.27	5.54	7.17
TCTAGTTGCTCACGGAGGTCACACACGACGGGTA	2.59	3.1	1.86	3.22	0.53	3.62	1.55	2.79	3.16	2.76
CGTCAAAGTTCAACTAAGGTAACGTAGAGCACGC	7.03	5.95	4.18	4.04	1.71	5.1	5.31	5.6	2.54	4.47
TCATATATGTAATACAGGTGAAAGTCGGCATCTA	0.656	0.799	0.168	0.857	0.395	2.14	2.09	3.12	3.65	3.4
GCAGACAGGTGAAACGCGGGTAACTCAGGGTGGC	0.0652	0.351	-0.771	-0.193	-1.11	0.839	0.342	-0.106	-0.712	-0.458
TCATATAGGTAAACATGTGAAAGTCCGTAAGTTA	0.869	0.742	0.308	0.769	0.208	1.58	1.86	2.39	3.92	3.22
CCGATTGGGGCAAAGGTTACCATACTCAGTACGA	1.84	1.62	-0.0955	2.33	-0.878	4.89	8.96	8.43	7.85	8.46
TCATATAGGTAAGACAGGTGAAAGTCGGCATCTA	1.17	1.21	0.129	0.604	0.0128	1.49	0.925	2.42	4.15	3.3
TTACCAAGGTGAGCTTAGGTCGTTGATCCAACTC	0.558	0.409	-0.684	0.122	-1.23	1.05	-0.0698	0.725	-0.0893	0.244
GGAACGAGGGCAAGTTGAAAGCAGAGTTTGATGG	0.833	0.231	-0.173	0.237	-0.789	1.94	1.02	1.12	0.000931	0.87

Sequence	PBM binding z-score [1]	PBM binding z-score [2]	PBM binding z-score [3]	PBM binding z-score [4]	PBM binding z-score [5]	PBM binding z-score [6]	PBM binding z-score [7]	PBM binding z-score [8]	PBM binding z-score [9]	PBM binding z-score [10]
CAATCTAGGTCAAGAGGTCAAAGTCCGCTTCCCG	7.07	6.49	6.61	5.64	2.31	6.48	10.2	8.66	7.43	9.5
CGAAATAGGTCAGAACAGGACAGTGAAGGATGAT	2.81	2.42	0.564	1.63	0.228	3.89	4.52	4.6	2.18	3.59
TCTTGTATATCAGCAGGTTAAGAAAGCTGGCCAA	0.775	0.883	0.29	1.03	0.727	0.972	-0.165	1.63	3.19	2.42
CCTACTGGGCCAATGGTCATTGATTCCAATGCTC	-0.623	-0.68	-0.691	-0.531	-0.674	1.86	4.15	5.51	3.81	6.38
GGAACGAGGGCATTCGACTTGATAGCATGGCGAT	0.596	0.173	-0.634	-0.0929	-0.467	1.41	1.14	0.717	-0.0237	0.28
CATCAAAGTTCAACTAAGGTAACGTAAAGCACGC	7.36	6.82	5.03	4.54	3.07	5.03	3.96	4.67	2.12	3.32
ATCTCTAGGTAAAATTCAGTGAAAGATCGATAGA	0.583	0.493	0.422	0.121	0.916	0.171	0.606	0.699	0.552	0.917
AGAATGAGGTTAAGATCAGGGTAACAGAATACAT	2.5	2.47	0.0614	2.01	-0.068	3.68	2.64	2.66	0.832	1.9
TCTGCTAGGTCAGTTGGTGAGCTAACGAGCTGCC	0.898	0.467	-0.796	-0.0479	0.264	0.853	-0.0831	1.38	1.18	1.13
TGTCAAAGTTCAAAGGTACCGTAAGTATCCACAC	6.69	6.28	4.68	4.31	1.83	5.79	7.97	7.18	4.9	6.89
CCAGAGAGGTGAGAAGGTAACTCAGCCTCGATTA	0.595	0.597	-0.207	1.02	-0.739	2.17	0.83	1.36	0.216	0.457
TCTTGTAGATCAAAGGTTAAGTAAGCCGAAGCCT	2.04	2.34	0.244	2.28	0.0721	4.84	8.98	8.32	7.35	8.69
AGTCAAAGCTCACTAGGTAACGTAAGATTCAGCT	-0.693	-0.67	-0.464	-0.615	-0.437	0.637	0.855	0.165	0.0714	-0.118
TCGAGTGGGTTAGGGGCATTCAGAATGGCGTCGA	0.437	0.401	0.0912	1.41	0.759	1.46	0.402	1.73	0.9	1.31
CCTACTGGGCCATTCAGAGGTCATTCATCATATG	2.68	4.55	6.9	4.38	0.909	3.72	2.08	3.3	0.754	2.26
AATACAGGGTCATCGTAGGCCAGAGTACGCACAG	7.52	6.07	2.44	4.7	1.5	5.73	6.55	6.09	2.58	4.87
CTCGAAAGGTCGTGCACAGGTGAGTATACCAAAC	5.53	4.43	0.217	4.18	0.385	5.18	3.43	4.58	1.66	3.05
CGAATTAGGTCAGAACAGGACAGTGAAGGATGAT	1.56	1.31	0.144	0.781	0.086	3.41	4.98	4.59	2.05	3.65
TCTGCTAGGTCAACGACGGTCAGCTAATCTGCTA	3.49	4.34	0.203	1.97	0.156	3.28	2.09	2.97	1.76	2.26
TATACAGGGTCAAAGGCCAGAGGACGAATGTCGA	7.18	6.58	2.34	4.72	2.59	5.98	8.38	7.61	5.3	7.21
ATGGAAAGGTCGAGGTGAGTATAGAGAAAGGGAA	4.15	3.47	0.547	2.81	0.956	4.69	3.21	4.02	1.44	2.83
TCTTGTAGATCAAGAAGGTTAAGAAAGCCTGAGT	0.542	0.704	-0.24	0.833	-0.584	1.44	-0.11	1.65	2.96	2.31
ATATGTACGTTAGCTGGGGTCATTCAGACTAGGC	3.94	3.99	2.29	4.39	1.42	4.07	1.74	2.27	0.566	1.33
TCATTTAGGTAAAAGGTGAAAGTCGGTGTGGTAA	1.72	1.89	0.427	1.95	0.881	5.05	8.63	8.2	9.56	9.37
